# According to PubChem BioAssay (NCI):
# This is part of a sample that, as a whole, favours compounds with a hit. Of some 83,000 tested, about 20% had one in any assay.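 Single-concentration screen, 48 h exposure, 96-well plates. Endpoint: percent growth. Below 10 = active.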 Active and inactive are the calls of the source.
# Tested on: RPMI-8226 leukemia
# Assay: NCI-60 one-dose screen, 48 h (100 = growth as untreated, 0 = no growth, -100 = all killed)
# Conditions: 10 µM unless noted
# Protocol: Growth inhibition of the RPMI-8226 human tumor cell line is measured as a screen for anti-cancer activity. Cells are grown in 96 well plates and exposed to the test compound for 48 hours. Compounds are tested at a single concentration, which is 10^-5 M for most compounds. The reported endpoint is percent growth (GI% or GIPRCNT), where numbers from 0 - 100% represent growth inhibition, and numbers from -100% - 0 represent cell death. For example, a value of 40 represents 60% growth inhibition. A value of 0 means no net growth occurred over the course of the experiment. A value of -40 indicates 40% of cells at the beginning of the experiment died by the end of the experiment. A value of -100 means all cells are dead at the end of the experiment.
# NCI-60 Human Tumor Cell Lines Screen was performed using the standard one-dose NCI protocol, which is described in more detail at https://dtp.cancer.gov/discovery_development/nci-60/default.htm.
# Compounds with GIPRCNT values below 10 were considered active. Activity score was based on GIPRCNT using the following formula: […]
# Score is 0 for GIPRCNT values of 100 or above, 50 for GIPRCNT values of 0, and 100 for GIPRCNT values of -100.
row,SMILES,growth
1,COc1cc(C2CC(c3ccc(Cl)cc3)=NN2C(C)=O)ccc1Oc1nc2c(c(=O)n(C)c(=O)n2C)n1C (stereo not given),72.1% (inactive)
2,Cc1ccc(NC(=O)c2cc(NCc3cc(O)ccc3O)ccc2O)cc1,20.2% (inactive)
3,N/C(=N\OC(=O)c1ccccc1)C(Cc1ccccc1)C(=O)NOC(=O)c1ccccc1 (stereo not given),16.4% (inactive)
4,COc1ccc(C(=O)OC2C(OC3C(O)COC(O[C@H]4C[C@H]5[C@@H]6CC=C7C[C@@H](O)CC[C@]7(C)[C@H]6CC[C@]5(C)[C@H]4[C@H](C)C(=O)CCC(C)C)C3OC(N)=O)OCC(O)C2O)cc1 (stereo not given in full),-32.8% (active)
5,Cc1ccc2c(C)c3c(ccc4ccccc43)c[n+]2c1,47.8% (inactive)
6,CC(C)(c1ccccc1)c1cc(O)c(C(C)(C)c2ccccc2)cc1O,9.65% (active)
7,O=C(/C=C/c1cn(-c2ccccc2)nc1-c1ccccc1)OCc1cn(-c2cccc([N+](=O)[O-])c2)nn1,80.4% (inactive)
8,CN(C)CCCN1c2ccccc2CCc2ccccc21,99.4% (inactive)
9,O=C1c2cccc3cccc(c23)C(=O)N1CCCCCCCCCCN1C(=O)c2cccc3cccc(c23)C1=O,108% (inactive)
10,C=C1C(=O)O[C@H]2[C@H]1CC/C(COC(=O)NCc1cn(C)c3ccccc13)=C\CC[C@@]1(C)O[C@@H]21,-29.3% (active)
11,Nc1c(C(=O)C[C@@H](N)CO)ccc2c1C(=O)CCO2,19.2% (inactive)
12,Nc1c(Br)cc2c(c1Br)Cc1cc(Cl)ccc1-2,105% (inactive)
13,CC(C)CCSc1nc(-c2ccc(F)cc2)c(C#N)c(N2CCN(C)CC2)n1,80% (inactive)
14,CNC(=O)OC1C(O[C@H]2C[C@H]3[C@@H]4CC=C5C[C@@H](O)CC[C@]5(C)[C@H]4CC[C@]3(C)[C@H]2[C@H](C)C(=O)CCC(C)C)OCC(O)C1OC1OCC(O)C(O)C1OC(=O)c1ccc(OC)cc1 (stereo not given in full),-25.5% (active)
15,COC(=O)C(Br)(C(=O)OC)C(Br)C(Br)C(Br)c1ccccc1 (stereo not given),106% (inactive)
16,S=C(S)Oc1cccc2cccnc12,106% (inactive)
17,Cc1ccc(C)c2c1SC1=NNC(Oc3ccc(Cl)cc3)=C(C#N)C(=N)N12,98.7% (inactive)
18,O=C(CCCCCCN1CC(=O)N2[C@@H](c3ccc(Cl)c(Cl)c3)c3[nH]c4ccccc4c3C[C@H]2C1=O)NO,6.04% (active)
19,Nc1c(N)c2ccccc2c2ccccc12,94.8% (inactive)
20,CC(=O)NC1C(O[C@H]2C[C@H]3[C@@H]4CC=C5C[C@@H](O)CC[C@]5(C)[C@H]4CC[C@]3(C)[C@H]2[C@H](C)C(=O)CCC(C)C)OCC(O)C1O (stereo not given in full),-9.81% (active)

row,SMILES,growth
1,O=C1OCC2=C1C(c1ccccc1)c1cc3c(cc1N2CCO)CCC3 (stereo not given),23.9% (inactive)
2,C#Cc1cccc(Nc2nc3cc([N+](=O)[O-])ccc3nc2Nc2ccc(O)cc2)c1,11.9% (inactive)
3,COc1cc(C2CC(c3ccc(Cl)cc3)=NN2C=O)ccc1Oc1ccnc2cc(Cl)ccc12 (stereo not given),65.1% (inactive)
4,O=C1OC(/C=C/c2ccccc2)=NC/1=C/c1ccccc1[N+](=O)[O-],91.9% (inactive)
5,COc1ccc2[nH]cc(C3(c4c[nH]c5ccc(OC)cc45)C(=O)Nc4ccc(F)cc43)c2c1,40.9% (inactive)
6,COc1cccc(/C=N\Nc2ccc([N+](=O)[O-])cn2)c1O,62.6% (inactive)
7,CC1=C(O)C(=O)CC1,110% (inactive)
8,Cc1ccncc1NC=O,99.9% (inactive)
9,COc1ccccc1/C=C/C(=O)CCC(=O)O,98.8% (inactive)
10,COc1cnc2c(c1)C(=O)c1c-2n(CCCN2CCN(C)CC2)c(=O)c2cc(Cl)ccc12,43.5% (inactive)
11,O=C(N/N=C/c1ccccc1O)c1ccncc1,53.9% (inactive)
12,COc1ccc2c(c1)C1=NN(C(=O)CO)[C@H](c3ccc(OC(F)(F)F)cc3)[C@@H]1CC2,42.9% (inactive)
13,CCN(CC)CCCC(C)Nc1c(-c2ccccc2)cnc2cc(Cl)ccc12 (stereo not given),27.4% (inactive)
14,COc1cnc2c(c1)C(=O)c1c-2n(CCCNC(C)C)c(=O)c2cc(Cl)ccc12,-59% (active)
15,COc1cc(C2CC(c3ccc(Cl)cc3)=NN2C(C)=O)ccc1Oc1ccnc2cc(Cl)ccc12 (stereo not given),87.3% (inactive)
16,COc1ccc(NC(=O)c2sc3c(=O)[nH]c(C(F)(F)F)nc3c2C)cc1,95% (inactive)
17,O=C(CSc1nc2c(n1Nc1ccccc1)-c1ccccc1SC2)Nc1nccs1,90.7% (inactive)
18,Cc1ccccc1C1CC(=O)c2ccccc2C1C (stereo not given),93.8% (inactive)
19,CCC(=O)OCc1ccc(OC)cc1,107% (inactive)
20,CN1C2CCC1/C(=C\c1ccc(F)cc1)C(=O)/C2=C/c1ccc(F)cc1,11% (inactive)
